Screening results deposited in PubChem BioAssay by several laboratories.
DAX1 inh-1: inhibitors of human orphan nuclear receptor DAX1 (NR0B1) | 340,000 compounds, 0.99% hits | inhibition, % at 6.75 µM | HEK293 Gal4-DAX1 luciferase reporter, luminescence;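 active = inhibition above the mean over all tested compounds plus 3 SD, cut at about 4.2% in these data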;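 note: 0% = DAX1-transfected cells with DMSO and 100% = empty-vector control cells with DMSO; inhibition shows as a rise in luminescence from relieved DAX1 repression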
Target sequence (P51843 207-470 limits assumed): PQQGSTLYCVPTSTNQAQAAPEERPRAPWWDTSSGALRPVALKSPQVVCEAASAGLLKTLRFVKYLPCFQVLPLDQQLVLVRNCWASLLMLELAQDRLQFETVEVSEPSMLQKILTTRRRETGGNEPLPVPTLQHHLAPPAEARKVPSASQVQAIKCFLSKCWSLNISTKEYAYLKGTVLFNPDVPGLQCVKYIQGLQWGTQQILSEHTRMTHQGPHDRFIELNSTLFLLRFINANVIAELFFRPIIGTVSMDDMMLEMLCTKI
PolyA inh: yeast polyadenylation inhibition; activity score, % at 12 µM; 300,000 compounds, 0.02% hits; S. cerevisiae SKY197-pL101 polyadenylation reporter, beta-gal luminescence; efflux-impaired pdr1/pdr3 knockout yeast; score 100 = 6 SD above DMSO; AID 1875;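 active = lowest replicate activity score at least 50, where 100 means six control SD above control mean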;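 note: yeast exposed to compound for 9 h at 30 °C; higher score means more reporter readthrough which indicates perturbed polyadenylation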
hgDAF-12 ag: activates the H. glycines DAF-12 receptor ligand-binding domain; activation, % at 6.8 µM; 370,000 compounds, 1.8% hits; AID 687014; HEK293 GAL4-hgDAF12 UAS-luciferase reporter, agonist luminescence; normalized to butyrate control;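 active = activation above a cutoff set at the mean of all screened compounds plus 3 SD, cut at about 10% in these data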;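 note: 0% = DMSO wells and 100% = sodium butyrate wells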
hcDAF12 agonist: activators of H. contortus DAF-12 nuclear receptor. HEK293 hcDAF-12 lit1-tk-luc reporter, luminescence; 0% DMSO, 100% Δ7-dafachronic acid. activation, % at 6.8 µM. 370,000 compounds, 1.4% hits. AID 652067;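 active = activation above the mean of all tested compounds plus 3 SD, cut at about 5.5% in these data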;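 note: 100% = response to 3 µM Δ7-dafachronic acid high control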
ssDAF-12 act: activates DAF-12 receptor from parasite S. stercoralis; 370,000 compounds, 1% hits; activation, % at 6.8 µM; HEK293 ssDAF-12/GRIP1 lit1-tk-luc reporter, luminescence; % of 3 µM dafachronic acid response;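 active = activation above the mean over all tested compounds plus 3 SD, cut at about 0.9% in these data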;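 note: 0% = DMSO-only wells and 100% = 3 µM delta7-dafachronic acid wells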
DAX1 inh-2: inhibitors of DAX1 repression of SF-1 activated StAR promoter. HEK293T StAR-luciferase reporter, SF-1/DAX-1 repression relief. inhibition, % at 6.8 µM. 370,000 compounds, 1.1% hits;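 active = inhibition above the mean over all tested compounds plus 3 SD, cut at about 3.6% in these data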;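 note: 0% = DAX-1 cells with DMSO and 100% = cells lacking DAX-1 with DMSO; higher inhibition means more luminescence from relief of DAX-1 repression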
* marks the source's active call; other numbers are inactive results; . = no result given. A selection: hits, their analogues and other compounds. The true share with any hit is near 4.1%.

SMILES | DAX1 inh-1 | PolyA inh | hgDAF-12 ag | hcDAF12 agonist | ssDAF-12 act | DAX1 inh-2
COc1ccc(CNS(=O)(=O)c2cc3c4c(c2)C(C)C(=O)N4CCC3)cc1 (stereo not given) | -1 | 5 | -2 | -1 | -1 | -2
O=C(Nc1ccc2[nH]ccc2c1)c1cccs1 | -1 | -3 | 11* | 2 | 0 | 2
Clc1cccc(N/N=C/c2ccc(N3CCOCC3)cc2)c1 | 1 | -15 | 2 | 2 | -1 | 1
CC1CC(C)CN(C(=O)c2cn(C)c3ccc(S(=O)(=O)N(C)C)cc3c2=O)C1 (stereo not given) | 4.5* | 3 | -1 | 0 | 0 | -1
Cc1ccc(N2NC(C)(c3cccs3)NC2=S)cc1 (stereo not given) | 4.3* | 14 | -2 | 3 | 0 | 0
O=C(NNc1nc2ccccc2s1)c1ccccc1F | 0 | 3 | -1 | 5.8* | 0 | 0
CCC(C)(C(=O)NC1CCCCC1)N(Cc1cccs1)C(=O)c1ccc(=O)[nH]c1 (stereo not given) | 4.7* | -1 | -1 | 0 | -1 | -1
COc1ccc(Cc2nnc(SCC(=O)Nc3nc(C)cs3)o2)cc1 | 1 | 2 | 0 | -1 | 1.0* | 0
COc1cccc2c1[C@H](/C=C/c1ccccc1)[C@@H]([C@H](O)COC(C)=O)OC2 | . | . | -1 | -1 | -2 | -1
CCCCN1CC[C@H](C)Oc2cc(Br)ccc2S1(=O)=O | . | . | -1 | 1 | -1 | 0
[C-]#[N+][C@]12C(=O)[C@H](C=C(Cl)[C@@]1(C)C=C)C(C)(C)[C@H]1C(=O)N(C)c3cccc2c31 | . | . | -4 | -2 | -2 | -2
COc1ccc(NC(=O)c2csc3c2CCCCC3)c(OC)c1 | 1 | 0 | 1 | 3 | -1 | 0
COc1ccccc1C(=O)CSc1ccccn1 | 3 | 5 | 7 | 0 | 0 | 1
CC1CC(C)CN(c2oc(Cc3ccccc3)nc2C#N)C1 (stereo not given) | -1 | -3 | -3 | -2 | -2 | 0
COc1cccc(C(=O)Nc2cccc(-c3ccc(N4CCOCC4)nn3)c2)c1 | 1 | -4 | 5 | 0 | -1 | 4.0*
COc1cc(OC)cc(C(=O)NNC(=O)CN2C(=O)NC(C)(c3ccc(C)cc3)C2=O)c1 (stereo not given) | 4.4* | 2 | 1 | -1 | -1 | 0
CCOc1ccc(-n2c(SCC(=O)Nc3ccc(S(=O)(=O)Nc4nccs4)cc3)nnc2-c2ccc(C(C)(C)C)cc2)cc1 | . | . | 3 | 1 | -1 | 0
CC(C)CC1Nc2ncnc(N3CCN(c4ccccc4)CC3)c2N(Cc2ccccc2)C1=O (stereo not given) | 1 | 84* | -1 | -1 | -1 | 0
CC(C)c1cc(C(=O)N/N=C/c2c[nH]c3ccccc23)n[nH]1 | 4.7* | -5 | 2 | 2 | -1 | 0
c1ccc2occc2c1 | 4.3* | . | 0 | 2 | -1 | 0
COc1cccc(C2CC(c3ccc(C)cc3)n3nc(N)nc3N2)c1 (stereo not given) | 2 | 11 | -1 | -3 | -2 | 0
COCc1cn(-c2ccc3c(c2)[C@]2(CC(=O)N(C)C2c2ccccc2)C(=O)N3CC(C)C)nn1 (stereo not given in full) | . | . | -2 | 2 | 0 | 0
Cc1nnc(NC(=O)Nc2cccc(Cl)c2)s1 | 0 | -4 | 11* | 1 | 0 | 1
Cc1ccc(NC(=O)C2COc3ccccc3O2)c(C)c1 (stereo not given) | 3 | 1 | 7 | 3 | -1 | 0
CC(=O)c1ccc(N2CCN(S(=O)(=O)c3ccc4c(c3)CCC(=O)N4)CC2)cc1 | . | . | 0 | -1 | -1 | -1
SMILES | DAX1 inh-1 | PolyA inh | hgDAF-12 ag | hcDAF12 agonist | ssDAF-12 act | DAX1 inh-2
COc1cc(OC)c(-c2nc3ccccc3s2)cc1OC | 0 | -30 | -1 | 3 | 0 | -1
C=CCn1nc2ccccc2c1OCCO | 3 | 5 | 5 | 6.0* | 0 | 0
Nc1ccc(O)c2c1C(=O)c1ccccc1C2=O | 4.4* | 0 | 3 | 1 | -1 | 1
O=C(Nc1ccccc1N1CCCCC1)c1ncoc1-c1ccc(F)cc1 | 1 | -11 | 0 | 0 | -1 | 0
Cc1ccc(NC(=O)Nc2ncnc3nc[nH]c23)cc1 | 3 | -5 | 12* | 2 | -1 | 2
COc1ccccc1OCc1cc(C(=O)N2CC3C[C@@H]4CC2C[C@H](C3)C4)no1 | 2 | -2 | 12* | 1 | -1 | 3.7*
CCOC(=O)c1cc(C(=O)NCc2ccc(Cl)cc2Cl)nn1C | 2 | 5 | 2 | -1 | -2 | 0
COc1cccc(NC=C2C(=O)OC(C)(C)OC2=O)c1 | -2 | -9 | 2 | 1 | -1 | -1
NNC(=O)Cn1nnc(-c2ccc(C(F)(F)F)cc2)n1 | . | -2 | 2 | 1 | 0.9* | 0
O=C(O)c1cccc(NC(=O)c2cccc(S(=O)(=O)N3CCc4ccccc43)c2)c1 | 4.6* | -7 | -2 | -2 | -1 | -1
CC(C)(C)c1cc(NCCCn2ccnc2)n2ncc(-c3ccccc3)c2n1 | . | 5 | 12* | 2 | 0 | 1
Cc1c(N)cc(S(=O)(=O)O)cc1NC(=O)c1cccc([N+](=O)[O-])c1 | 0 | . | -3 | -1 | -1 | 0
COc1ccc(CNc2ncccc2[N+](=O)[O-])cc1 | 0 | -2 | 5 | -1 | 0 | 1
CCc1c(C)nc2cc(-c3cccc(Br)c3)[nH]n2c1=O | 2 | -7 | 7 | 6.4* | 1.0* | 1
O=C(CSc1nnc(-c2ccccc2)n1-c1ccc(Cl)cc1)Nc1cccc2ccccc12 | . | . | 1 | -3 | -1 | -1
CCOc1ccc(Nc2n[nH]c(=S)s2)cc1 | 1 | 3 | 12* | 3 | 0 | 3
COc1cc(OC)c(NC(=O)c2ccccc2F)cc1Cl | 1 | 2 | 2 | 5 | 0 | 1
CCOC(=O)c1c(NC(=O)COC(=O)c2cc(OC)c(OC)cc2[N+](=O)[O-])sc(C)c1C | 2 | -6 | -1 | 3 | 1.4* | 0
COc1cc(/C=N/NC(=O)COc2ccc(C)cc2)ccc1OC(=O)c1cccs1 | -2 | 6 | 4 | 1 | 0.9* | 0
O=C(NCC(=O)N1CCN(c2ccccc2)CC1)c1ccc(Cl)cc1 | 4.9* | 6 | -3 | -2 | -1 | 0
Cc1cccnc1NC(=O)CNC(=O)c1sc2ccccc2c1Cl | 0 | . | 1 | 1 | 0 | 0
Cc1cccc(S(=O)(=O)NNC(=O)c2cc(-c3ccc(F)cc3)nc3ccccc23)c1 | 4.3* | 12 | 3 | -2 | -1 | 1
COc1ccc(N2CCCC2)c(NC(=O)COc2ccccc2Cl)c1 | 0 | -6 | 1 | 4 | 1.5* | 0
Cc1ccc(C(=O)N/N=C\C=C\c2ccc(Br)cc2)cn1 | 0 | 11 | 1 | 6.5* | 1.0* | 0
